# Reference: the supplement of paper PMC5499739
# In all, about 16,000 sequences were measured (“Z-score”: median about -0.37, highest 2% from about 3.2 on). The list comes from a sample in which the highest values are over-represented; it also holds similar and randomly drawn sequences.
# Tested on: RBM10 RRM1-ZnF (GST-tagged construct)
# Experiment: RNAcompete 7-mer binding Z-score; higher = stronger binding preference
# In short: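 A designed pool of 241 399 RNAs, each up to 41 nt and transcribed from microarray-derived DNA templates, was used at 1.5 nmol with 20 pmol of GST-tagged RBM10 constructs. The mixture, in 1 ml Hepes pH 7.8 buffer with KCl, NaCl, glycerol, DTT, BSA and glutathione Sepharose beads, was held 30 min at 4°C and then washed four times for 2 min at 4°C. Bound RNA was read out by microarray hybridisation, and enrichment of each heptamer motif was scored as a one-sided Z-score over the probes carrying it.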
row,Sequence,RNAcompete 7-mer binding Z-score
1,AUAAGGG,3.77
2,CCCUUGC,-0.694
3,GGAUGAA,2.16
4,UGGAGUG,3.08
5,UGUAGGA,1.7
6,AACGGCA,0.42
7,AGAGCUG,0.163
8,ACUGGGU,2.06
9,AGUGUCC,-0.604
10,CAUGGGU,2.24
11,GAGUGGA,3.26
12,UGGAGGA,2.87
13,GAAUGAC,0.16
14,CUUUAUG,-0.763
15,GGGAGCG,3.35
16,GAUGGGG,4.43
17,GGAGGGC,3.13
18,UACAAGA,-0.295
19,CACCCUC,-0.578
20,CGUGGAA,1.19
21,UAGAACU,-0.155
22,GAGGGGG,2.9

row,Sequence,RNAcompete 7-mer binding Z-score
1,UUGGGAU,2
2,AGCGGGG,4.14
3,GGUAUGA,2.19
4,UUGAGGC,0.115
5,AUUGGGU,2.9
6,UGUUGUC,-0.574
7,UGGGGCG,2.54
8,UCCAGAG,-0.35
9,AGGGGGA,2.47
10,AGGGGAU,3.64
11,GCGGGUA,2.88
12,AACGGGG,3.45
13,GUUAGGU,1.86
14,GCGGGGU,3.75
15,UAACUGA,-0.295
16,AUGGACA,1.95
17,AAAUGGC,1.05
18,AGAAGGA,3.99
19,CCCGCUC,-0.552
20,CUAUGGU,-0.116
21,GGGGUGC,2.92
22,UCUAUAC,-0.821

row,Sequence,RNAcompete 7-mer binding Z-score
1,GAGAAGG,4.53
2,ACCGUAU,-0.746
3,AAGGAUG,4.14
4,GGAGGGG,4.57
5,GAGUGGU,2.46
6,GGGUGUG,3.76
7,GGAUUGG,3.79
8,GCGUAGC,-0.0155
9,GGUGGUC,2.06
10,AAUCUAA,-0.617
11,CUAGCUG,-0.386
12,UGGCGUA,0.316
13,GAAAAAG,1.49
14,GGGGGAU,3.32
15,GUUUUAC,-0.591
16,CAAUGGA,1.1
17,UGAAGCG,0.608
18,UUUUCAU,-0.727
19,CCGGGGA,1.27
20,GGGAGGA,3.47
21,UAGUCGA,-0.191
22,CAGGGGG,2.94

row,Sequence,RNAcompete 7-mer binding Z-score
1,AGGAACC,-0.139
2,GAGAAUC,0.0593
3,CCCCGAC,-0.0772
4,UAAGGAG,1.97
5,GGGGCGA,2.46
6,CGUGGGU,2.81
7,UAGGGGC,2.25
8,GGUGUGG,4.32
9,GGGAAGU,3
10,AGGGAUU,2.3
11,GGGGAAU,3.41
12,UUAUACA,-0.542
13,GGCGUGC,0.738
14,GGUGGAU,2.75
15,CGUAUGC,-0.542
16,CGGAUGG,2.38
17,ACUUAUG,-0.655
18,UGUACUA,-0.415
19,UUACGCA,-0.584
20,UUGGUGU,1.51
21,UGCCUCC,-0.506
